# Among all 65,000 compounds or so, about 65 (0.1%) showed an effect of 50% or more. Only a selection was taken, and strong results are over-represented in it overall.
# Biological target: Tryptophan--tRNA ligase (Mycobacterium tuberculosis (strain ATCC 25618 / H37Rv)) (UniProt P9WFT3)
# Experiment: Biochemical assay for Mt-TrpRS
# Type: functional
# Set-up: scale not given: direction of the effect not stated beside the values
# Details: 10 µM
# Chain of Tryptophan--tRNA ligase (Mycobacterium tuberculosis (strain ATCC 25618 / H37Rv)) (P9WFT3 whole entry): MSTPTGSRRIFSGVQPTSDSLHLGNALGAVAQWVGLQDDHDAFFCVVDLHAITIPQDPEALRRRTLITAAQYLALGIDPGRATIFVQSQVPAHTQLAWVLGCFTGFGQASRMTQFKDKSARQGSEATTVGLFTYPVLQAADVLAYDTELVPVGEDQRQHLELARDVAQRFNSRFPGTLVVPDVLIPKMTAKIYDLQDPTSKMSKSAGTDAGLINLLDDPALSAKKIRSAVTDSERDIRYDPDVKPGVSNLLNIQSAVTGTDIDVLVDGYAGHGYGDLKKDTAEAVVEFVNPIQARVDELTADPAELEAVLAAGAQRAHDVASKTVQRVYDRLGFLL
row,Compound,Percent Effect [%]
1,CCc1cnc(N2C[C@H]3C[C@H](C(=O)NCC(C)C)[C@@H](C2)O3)nc1,1.95
2,Cc1ccc(CS(=O)(=O)CC(=O)NCCCOC(C)C)cc1,-5.37
3,O=C1C[C@H]2[C@@H](CCN2C(=O)c2ccoc2)N1CCN1CCOCC1,2.55
4,CCCS(=O)(=O)N1CC[C@H]2O[C@H](c3nnc(C)o3)CC[C@H]21,-5.84
5,COCCN1CCC(NCc2cc(F)ccc2F)C1 (stereo not given),12.2
6,C=Cn1ncc(CN2CCC(c3ncc(Cl)cc3S(C)(=O)=O)CC2)c1C,67.3
7,CCc1nnc(CN2CCCC2Cn2cc(C)cn2)o1 (stereo not given),9.78
8,CN(C)C(=O)CN1C[C@@H]2CC[C@H](C1)N(Cc1c(F)cccc1Cl)C2,2.26
9,Cc1nnc(NC(=O)NC(C)Cn2cccn2)s1 (stereo not given),-5.8
10,C=C(C)CN(CC)C(=O)c1cc(F)ccc1N1CCN(C)CC1,1.96
11,COc1cccc(F)c1CN1CCC(c2nc(C)cc(C)n2)C1 (stereo not given),70.2
12,CC(c1ccc2c(c1)OCO2)N1Cc2nc(N(C)C)ncc2C1=O (stereo not given),4.59
13,Cc1ccc(-c2nnc(CN3CCCCC3Cn3cncn3)o2)cc1 (stereo not given),3.48
14,Cc1cccc(CN2CCC[C@@H]3CN(C(=O)c4ccco4)C[C@@H]32)n1,0.174
15,Cc1cc(NC(=O)CN2CCc3cncnc3C2)no1,69
16,Cc1cccnc1NCCNC(=O)c1cnc(-c2ccccn2)nc1O,2.7
17,CC(C)(C)c1nc(CN2CCC(c3ccnn3CCO)CC2)no1,23.6
18,Cc1cc(CN2CCN(C(=O)NCc3ccco3)CC2)no1,70.1
19,c1cc(CNCC2CNc3ccnn3C2)cc(Cn2cccn2)c1 (stereo not given),2.73
20,CCc1cnc(N2C[C@H]3C[C@H](C(=O)NC)[C@@H](C2)O3)nc1,-4.37
21,Cc1ncsc1C(=O)NC1CCN(CCC(N)=O)CC1,0.56
22,c1ccc(Cn2cc(CNCC3CNc4ccnn4C3)cn2)cc1 (stereo not given),62.4
23,CC(C(=O)NCc1ccc(N2CCCCCC2)nc1)S(C)(=O)=O (stereo not given),-1.98

row,Compound,Percent Effect [%]
1,CC(C)OCCCNC(=O)CS(=O)(=O)Cc1ccc(C(C)C)cc1,2.32
2,CC(C)c1nc(C2CCCN2C(=O)c2cnns2)no1 (stereo not given),-5.71
3,CSC1=Nc2c(cnn2-c2cccc(Cl)c2)C2=NCCCN12,1.3
4,Cc1cnn(CC2CCCN2Cc2nnc(C)o2)c1 (stereo not given),-10.6
5,CC(C)c1nc(CN2CCCC(Cn3cncn3)C2)cs1 (stereo not given),61.3
6,O=C(NCC(F)(F)F)C(c1cccnc1)N1CCCC1 (stereo not given),0.735
7,CC(C)OCCCNC(=O)CS(=O)(=O)Cc1ccc(Cl)cc1,75.4
8,Cc1nc(C)c(CNC[C@@]2(COc3cccnc3)C[C@@H](O)[C@@H](O)C2)s1,-10.4
9,CC(C)c1noc(CN2CCC(c3ccnn3CCO)CC2)n1,-1.43
10,CCCNCc1ccc(-c2ccnc3[nH]ccc23)cc1,-1.02
11,O=C1CO[C@@H]2CN(S(=O)(=O)c3ccccc3)C[C@H]2N1CC1CC1,4.3
12,c1ccc(CN2C[C@H]3CCC[C@@]3(COCC3CC3)C2)nc1,-0.775
13,Cn1cnnc1C1CCN(C(=O)c2cc3c(s2)CCCC3)CC1,83.8
14,COc1ccc(C[C@H]2CN(c3cc(OC)ncn3)CC[C@H]2OC)cc1,5.86
15,CCS(=O)(=O)N1C[C@@H](OCc2ccccn2)[C@@H]2OCCC[C@@H]21,4.01
16,Fc1cnc(N2CC[C@@H]3O[C@H](COCc4ccccn4)CC[C@@H]32)nc1,-3.79
17,COc1c(CNC2CCCN(c3ncccn3)C2)c(C(C)C)nn1C (stereo not given),67.7
18,c1cncc(OCc2noc3c2CN(Cc2ccsc2)CC3)c1,-0.692
19,c1ccc(Cn2cccn2)c(CNCC2CNc3ccnn3C2)c1 (stereo not given),6.16
20,CC(C)(C)c1nc(CN(Cc2cccs2)C2CCS(=O)(=O)C2)no1 (stereo not given),-0.877
21,N#Cc1cn[nH]c1NCc1cc(Br)ccc1O,288
22,CC(C)Cc1noc(CN2CCN(c3nccs3)CC2)n1,-1.84
23,c1cnnc(NCC2CN(CCn3cccn3)CCO2)c1 (stereo not given),-1.42

row,Compound,Percent Effect [%]
1,Cc1noc(C)c1CN(Cc1cccs1)C1CCS(=O)(=O)C1 (stereo not given),59.4
2,Cc1ccc(N2CC[C@H]3OCC[C@@]3(C(=O)N3CCCC3)C2)nn1,1.02
3,O=C1CC[C@H]2CN(Cc3ccc(Cl)s3)CC[C@H]2N1CCc1c[nH]cn1,0.411
4,NCCN1C(=O)CC[C@H]2CN(Cc3ccc4occc4c3)CC[C@H]21,1.29
5,CC(=O)Nc1ccc(CN2C[C@H]3CC[C@@H]2CN(c2ncccn2)C3)cc1,3.06
6,c1cnnc(N2CCCC(NCc3nc(-c4ccco4)no3)C2)c1 (stereo not given),90.8
7,N#Cc1cn[nH]c1NCc1cc(Cl)cc(Cl)c1O,8.64
8,CC(c1nc(C2CC2)no1)N1CCN(c2ccc(C#N)cn2)CC1 (stereo not given),0.106
9,Cc1cnn(CC2CCCCN2Cc2nc(N)c3ccccc3n2)c1 (stereo not given),1.18
10,Cc1nnc2n1CCN(Cc1csc(-c3ncccn3)n1)C2,59
11,CCn1cc(S(=O)(=O)NC(CO)Cc2c[nH]c3ccccc23)cn1 (stereo not given),-4.44
12,O=C(NCC1CC1)[C@@H]1CCO[C@@H]2CCN(Cc3ccco3)C[C@H]21,9.55
13,Cn1nc(C#N)c2c1CN(C(=O)c1ccco1)CCC2,50.1
14,c1cncc(CN2CCO[C@H]3[C@H](OCCN4CCCC4)CC[C@@H]32)c1,2.57
15,CCCc1noc(CN2CCN(c3nccs3)CC2)n1,2.03
16,CCCN1CCCC2(CCN(Cc3noc(C4CCCC4)n3)C2)C1=O (stereo not given),7.84
17,COCCN1CCC(NCc2ccc(F)cc2F)C1 (stereo not given),83.4
18,c1ccc(-c2noc(CNC3CCCN(c4cccnn4)C3)n2)nc1 (stereo not given),1.43
19,Cc1ccc(N2C[C@@H]3CN(C(=O)c4ccccc4)CCO[C@@H]3C2)nn1,12.7
20,Cc1cc(CN2CCN(C(=O)NCc3cccs3)CC2)no1,-4.93
21,CC(C)c1cc(C(=O)N2CCN(CC3CC3)[C@@H]3CS(=O)(=O)C[C@@H]32)no1,-4.85
22,O=C(C1CCC1)N1C[C@H]2CNC[C@H]2C1,9.01
23,COc1cccc(F)c1CN1CCC(c2nccc(C)n2)C1 (stereo not given),-3.03

row,Compound,Percent Effect [%]
1,O=C(c1ccnnc1)N1C[C@@H]2C[C@@H](c3nc(C4CC4)cs3)O[C@@H]2C1,2.42
2,Cn1cnnc1C1CCN(C(=O)CCCOc2ccccc2)CC1,-0.13
3,NC(=O)c1nc(CN2CCOC(C(F)(F)F)C2)no1 (stereo not given),-0.819
4,CCn1c(SC)nnc1C1CCN(C(=O)N2CCCC2)CC1,-3
5,CC(C)c1nc(CN2CCC(c3ccnn3CCO)CC2)no1,61.5
6,COCCNC(=O)[C@H]1C[C@@H]2CCN(c3ccccc3)C[C@H]2O1,6.99
7,Cc1ccccc1CNC(=O)N1C[C@H]2C[C@H](C(=O)N3CCCC3)[C@@H](C1)O2,-2.16
8,Cc1noc(CN(Cc2cccs2)C2CCS(=O)(=O)C2)n1 (stereo not given),-5.5
9,Cc1cc(NC(=O)CN2CCc3cncnc3C2)on1,2.85
10,CCNC(=O)[C@@H]1C[C@@H](N)CN1C(=O)c1cc2ccccc2[nH]1,2.18
11,O=C(NCc1ccccc1)N1C[C@H]2CCN[C@H]2C1,2.62
12,Cc1cnn(CC2CCCN2Cc2nnc(C(C)C)o2)c1 (stereo not given),60.5
13,COCCN1C(=O)CO[C@H]2CN(S(=O)(=O)c3ccccc3)C[C@H]21,-1.73
14,CNC(=O)c1nc(CN2CCOC(CCCC(C)C)C2)no1 (stereo not given),0.819
15,O=C(NC1CC(F)(F)C1)[C@]12COC[C@H]1CN(Cc1cccnc1)C2,-2.86
16,O=C1N(CCO)CCCC12CCN(Cc1noc(C3CCCC3)n1)C2 (stereo not given),7.84
17,C[C@H]1C[C@H]2CN(C(=O)CC3CC3)CC[C@H]2O1,2.03
18,CC(C)CN(C)c1ccc(C(=O)N2CCCC2c2cnn(C)c2)cn1 (stereo not given),2.24
19,CC(C)(C)c1nc(CN2CCCC(Cn3cncn3)C2)cs1 (stereo not given),3.52
20,c1cnc(-c2nc(CN3CCCC(Cn4cncn4)C3)cs2)nc1 (stereo not given),-1.17
21,O=C(C1CC1)N1CC[C@H]2[C@@H]1CCC(=O)N2c1ccccc1,6.13
22,Cn1cc(CCN2CCOC(CNc3cccnn3)C2)cn1 (stereo not given),66
23,CC(C)N1CCCC2(CCN(Cc3noc(C4CCCC4)n3)C2)C1=O (stereo not given),54.2

row,Compound,Percent Effect [%]
1,c1ccc(CCN2CCOC(CNc3cccnn3)C2)nc1 (stereo not given),-2.61
2,CCNC(=O)N1C[C@@H]2OCC(=O)N(CC3CC3)[C@@H]2C1,-1.91
3,O=C(O)CCC(=O)N1CCC(c2noc3cc(F)ccc23)CC1,1.33
4,CCS(=O)(=O)N1CCC[C@]2(C(=O)N(C)C)CN(c3ccccn3)C[C@@H]2C1,-1.99
5,CC(NCc1c(C(C)C)nn(C)c1N1CCOCC1)C(N)=O (stereo not given),-6.01
6,O=C(NS(=O)(=O)c1cccnc1)C1CC(c2ccccc2)=NO1 (stereo not given),54.1
7,CC(=O)c1cccc(NC(=O)N(CC(F)F)C2CC2)c1,4.27
8,COc1cccc(S(=O)(=O)NC(=O)C2CC(c3ccccc3)=NO2)c1 (stereo not given),0.405
9,c1ccc(CN2CC[C@@H]3O[C@@H](COCCN4CCCC4)CC[C@@H]32)nc1,1.72
10,CCCN(CC)c1ccc(C(=O)N2CCCC2c2cnn(C)c2)cn1 (stereo not given),-3.89
11,O=S1(=O)CCC(N(Cc2nc(-c3ccccn3)no2)Cc2cccs2)C1 (stereo not given),-6.38
12,Cc1cccc(NCc2nc(C)ccc2O)c1,52.2
13,COc1ccc(CCc2nnc(NC(=O)C3CC34CCC4)s2)cc1OC (stereo not given),-2.9
14,Cc1nc(CN(Cc2cccs2)C2CCS(=O)(=O)C2)oc1C (stereo not given),1.07
15,CC[C@H]1CN2CC[C@H]1C[C@@H]2CNCc1ccc(OC(F)(F)F)cc1,-0.828
16,Cn1nc(C#N)c2c1CN(C(=O)c1cccnc1)CCC2,11.1
17,COCCNC(=O)Cn1ccc2sc(C)cc2c1=O,0.44
18,COc1cc(Cl)ccc1C(=O)NCc1nncn1C,-10.5
19,Cc1cccc(CN2CC[C@@H]3[C@@H]2CCN3C(=O)c2cc(C)on2)n1,-0.968
20,CCn1cc(NC(=O)NC(CO)Cc2c[nH]c3ccccc23)cn1 (stereo not given),2.58
21,CCN1CCN(C(=O)c2cc(-c3ccc(C)o3)n[nH]2)[C@H]2CS(=O)(=O)C[C@H]21,2.31
22,CC(C)c1nn(C)c(N2CCOCC2)c1CNCC(=O)N(C)C,4.97
23,Cc1cccc(C)c1OCCC(=O)N1CCC(c2nncn2C)CC1,3.92
